Hits are enriched below; roughly 6.6% of the tested compounds scored in any of these assays.
RGS4 inhibitor: human RGS4 inhibition | Transcreener GDP fluorescence polarization, RGS4-accelerated GTP hydrolysis | Potency, µM (highest dose often 114 µM), without a hit: top-dose activity change, negative = inhibition, most hits filed as inhibitors | 390,000 tested, 0.039% active | AID 504845; also: % is scaled to controls: 0 for no effect and ±100 for the full control effect; nearly all actives have a fitted effect of over 75% in size
Target sequence (P49798 whole entry, looked up): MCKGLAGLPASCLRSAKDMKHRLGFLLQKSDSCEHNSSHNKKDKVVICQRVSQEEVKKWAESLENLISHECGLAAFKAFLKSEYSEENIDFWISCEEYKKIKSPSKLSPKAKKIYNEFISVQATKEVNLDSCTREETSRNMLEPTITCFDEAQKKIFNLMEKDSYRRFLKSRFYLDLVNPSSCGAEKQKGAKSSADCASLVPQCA
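MLSMR compounds (23 nl, pin-transferred) preincubated 10 min at room temperature with a 500nM (2x) first reagent, then RGS4 at 900nM (2x) plus Transcreener GDP mix added; fluorescence polarization (620/688 nm) read before and after 90 min at 30 °C.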
TSG101-PTAP inh: blocks PTAP/TSG101 interaction to inhibit HIV-1 budding. Q99816. Fluorescence polarization, FITC-PTAP peptide / Tsg101 binding. Potency, µM (doses to about 115 µM), for inactives: at the top dose activity change, negative = inhibition, actives largely listed as inhibitors. 340,000 tested, under 10 active. AID 493005; active = well fitted inhibition curve with a large enough effect in the main read-out, with a control signal flat, not every such curve was filed as active; inconclusive = small, poorly fitted or top-dose-only effect, or effect the other way, or a change in a side signal; inactive = no such curve, though single readings can be large or run the other way; also: % of control where 0% means no effect
Target sequence (Q99816 whole entry, looked up): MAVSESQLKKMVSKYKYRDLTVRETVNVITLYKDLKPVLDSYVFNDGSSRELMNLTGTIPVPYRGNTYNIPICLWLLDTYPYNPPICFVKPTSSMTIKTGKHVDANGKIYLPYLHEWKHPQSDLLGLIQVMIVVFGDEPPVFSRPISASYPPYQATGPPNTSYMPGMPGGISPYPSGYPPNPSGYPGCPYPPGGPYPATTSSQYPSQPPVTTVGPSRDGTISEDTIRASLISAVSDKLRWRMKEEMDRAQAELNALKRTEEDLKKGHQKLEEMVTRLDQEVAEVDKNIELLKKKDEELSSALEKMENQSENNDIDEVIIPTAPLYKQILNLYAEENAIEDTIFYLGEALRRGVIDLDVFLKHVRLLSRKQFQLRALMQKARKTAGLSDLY
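FP read-out: FITC-PTAP peptide, 50 nM final, binding Tsg101 binding domain, 10 uM final; 20 min, r.t.; 10 mM HEPES pH 7.5, 0.15 M NaCl, 0.01% Tween 20, 3 mM EDTA, 0.1 mM TCEP.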
KB-3-1 tox: KB-3-1 parental cell cytotoxicity; KB-3-1 viability, CellTiter-Glo ATP luminescence, 72 h; Potency, µM (series often up to 46.1 µM), usual class: cytotoxic; 400,000 tested, 1.4% active; AID 1347075; also: % is scaled to controls: 0 for no effect and ±100 for the full control effect; nearly all actives have a fitted effect of over 60% in size
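72 h, 37 °C compound treatment of KB-3-1 parental cells; CellTiter-Glo added, 10 min, luminescence read. Data corrected against DMSO-only plates and normalized before curve fitting.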
KB-V1 MDR tox: KB-V1 MDR subline cytotoxicity. 400,000 tested, 3.4% active. KB-V1 MDR cells viability, CellTiter-Glo, 72 h. Potency, µM (highest dose often 46.1 µM), hits mostly cytotoxic; also: % is scaled to controls: 0 for no effect and ±100 for the full control effect; nearly all actives have a fitted effect of over 60% in size
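qHTS viability screen in drug-selected KB-V1 MDR cells: 72 h compound treatment at 37 degrees C, ATP luminescence end point.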
MCF10A rereplic: DNA re-replication induction in MCF 10a cells. MCF 10A DNA re-replication, Hoechst nuclear intensity, 48 h. Potency, µM (doses to about 46.1 µM), for inactives: at the top dose activity, positive = re-replication, actives largely listed as activators. 350,000 tested, 2.9% active. AID 624296; also: % of control where 0% means no effect; nearly all actives have a fitted effect of over 50% in size
SW480 rerep: induces DNA re-replication in SW480 colon adenocarcinoma cells | 340,000 tested, 1.8% active | Potency, µM (titrated, usually from 46.1 µM), for the others: at the top dose re-replication activation, most hits filed as activators | AID 624297 | SW480 DNA re-replication, Hoechst DNA content imaging, 48 h; also: % of control where 0% means no effect; nearly all actives have a fitted effect of over 55% in size
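250 cells/well; 23 nL cpd via pin tool; 48 hr, 37 C, 5% CO2; Hoechst 40 min; imager read of total nuclear intensity, ex 405/em 500-530 nm.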
* marks the source's active call; other numbers are inactive results; i = inactive; ? = inconclusive; nt = not tested or not shown; ! = not active in a repeat; [ ] = another dose, or the depositor's remark. Unless noted, calls follow the shape of the dose curve; as a rule, active = well fitted curve in the direction sought with a large enough effect; inconclusive = small, poorly fitted or top-dose-only effect, or another doubt; inactive = no such curve, though single readings can be large; an effect the other way counts as inactive or inconclusive. Potency is read from the fitted curve at half-maximal effect.

SMILES	RGS4 inhibitor	TSG101-PTAP inh	KB-3-1 tox	KB-V1 MDR tox	MCF10A rereplic	SW480 rerep
Nc1ccccc1-c1ccc([N+](=O)[O-])cc1	5%	-6%	?	i	23µM*	?
CC1(CCc2ccccc2)NC(=O)N(CC(=O)Nc2ccc(OC(F)F)cc2)C1=O (configuration not stated)	8%	0%	i	21µM*	4%	1%
CCn1c(=N)c(C(=O)NCc2ccccc2)cc2c(=O)n3cc(C)ccc3nc21	-13%	nt	i	?	nt	nt
O=C(NCc1ccccc1)C1=C[C@H](c2csc3ccccc23)C[C@H](OCc2ccc(CO)cc2)O1	9%	-3%	i	i	?	1%
N#Cc1ccc(C(=O)NCc2ccc3c(c2)CCN3C(=O)c2ccc(F)cc2)cc1	-40%	nt	i	i	nt	nt
CCOc1ccccc1C(=O)Oc1c(S(=O)(=O)c2ccc(C)cc2)c(C)nn1-c1ccccc1	-5%	nt	i	i	nt	nt
c1csc(-c2cc(N3CCCCC3)c3ccccc3n2)c1	-9%	0%	i	i	21µM*	17%
O=C(/C=C/c1ccc2ccccc2n1)c1cc(Cl)ccc1O	-28%	-3%	i	i	12%	11%
Nc1ccccc1C(=O)NNc1ncc(C(F)(F)F)cc1Cl	-9%	-3%	i	?	15µM*	5.8µM*
C[C@@H](O)[C@@H]1C(=O)N2C(C(=O)O)=C([C@H]3CCCO3)S[C@H]12	nt	nt	nt	nt	0%	3%
NC(=O)C1(N2CCCCC2)CCN(C(=O)Nc2ccc(F)cc2)CC1	-6%	nt	i	?	nt	nt
Cc1ccc(C)c(S(=O)(=O)N2CCN(C(=O)c3cccn3C)CC2)c1	3%	-1%	i	i	-1%	-2%
O=C(/C=C/c1ccc([N+](=O)[O-])cc1)OCC(=O)N1CCOCC1	7%	-8%	nt	nt	18µM*	1%
O=c1[nH]c(/C=C/c2ccc(OC(F)F)cc2)nc2c1cnn2-c1ccccc1	11%	-1%	i	i	15µM*	9.2µM*
COc1ccc(NS(=O)(=O)c2cc(N/C(=N\S(=O)(=O)c3ccccc3)c3ccc(F)cc3)ccc2Cl)cc1	12%	-1%	21µM*	21µM*	13µM*	?
CCCN1C(=O)c2ccccc2NC1c1ccc(OC)cc1OC (configuration not stated)	-10%	-4%	i	?	-12%	?
O=C1NC(c2ccc(O)cc2)Nc2ccccc21 (configuration not stated)	0%	0%	?	?	12µM*	?
CCn1c(C(=O)N2CCCC(C(=O)NCCCOC)C2)cc2sccc21 (configuration not stated)	25%	nt	i	i	nt	nt
COc1cccc(OC)c1-c1nn2c(-c3n[nH]c4c3CCC4)nnc2s1	-23%	nt	?	?	nt	nt
COCCNC(=O)c1c(N)n(CCCn2ccnc2)c2nc3ccccc3nc12	30%	-8%	i	i	12µM*	?
COc1ccc(Cl)cc1NC(=O)c1[nH]c(C)c(C(C)=O)c1C	-23%	0%	i	i	-10%	-28%
COc1ccc(-c2cc(-c3ccccc3)c(C#N)c(SCC(=O)O)n2)cc1	?	-8%	i	i	0%	?
Nc1nn(S(=O)(=O)c2ccccc2)cc1-c1cccc([N+](=O)[O-])c1	-2%	1%	i	?	-3%	-3%
Cc1ccc(-c2cnc(C3CC3)o2)cc1S(=O)(=O)Nc1cccc(C#N)c1	13%	nt	i	?	nt	nt
CNC(=O)/C(C#N)=C/c1c(N2CCN(c3cccc(Cl)c3)CC2)nc2c(C)cccn2c1=O	10%	-6%	i	i	2.9µM*	0%
SMILES	RGS4 inhibitor	TSG101-PTAP inh	KB-3-1 tox	KB-V1 MDR tox	MCF10A rereplic	SW480 rerep
COc1cccc2sc(NN)nc12	-19%	-1%	i	i	3%	-2%
O=C(N/N=C/c1ccc(F)cc1)c1cc(-c2ccco2)nc2ccccc12	?	-6%	?	?	13µM*	?
Cn1cnc([N+](=O)[O-])c1Sc1ccc(Br)cc1	4%	1%	i	i	6.5µM*	?
O=C(CSc1nc2c([nH]c3ccccc32)c(=O)n1-c1ccccc1)N1CCCC1	-43%	nt	nt	nt	nt	nt
CC1(C)CC(=O)C2=C(C1)NC(Nc1nc3ccccc3o1)=NC2c1cccc(O)c1 (configuration not stated)	16%	nt	i	i	nt	nt
O=C1/C(=C\c2ccccc2)CCc2c1[nH]c1ccccc21	-27%	-1%	1.3µM*	?	?	3.3µM*
CCN(CC)C(=O)[C@H]1C[C@H](CC(=O)NCc2cccc(C(F)(F)F)c2)C(=O)N2CCc3c([nH]c4cc(-c5ccco5)ccc34)[C@]12C	-19%	-18%	15µM*	?	?	13%[9.22 µM]
CC(C)OC(=O)c1cn(-c2ccccc2)nc1-c1ccc2c(c1)OCCO2	-7%	-4%	i	7.3µM*	?	2%
COc1ccc(/C=C/c2ccccc2)cc1C1C2C=CCCC2(C)C(=O)N1Cc1ccccc1 (configuration not stated)	-7%	nt	nt	nt	nt	nt
CN(C1CCCCC1)S(=O)(=O)c1ccc(F)c(C(=O)Nc2ccc(C(F)(F)F)cc2)c1	4%	nt	?	i	nt	nt
Cc1cccc(N2CCN(C(=O)c3ccc4c(Cl)c5c(nc4c3)CCCC5)CC2)c1C	5%	nt	i	i	nt	nt
Fc1ccc(NC(=S)NNc2ncc(C(F)(F)F)cc2Cl)c(F)c1	-47%	0%	21µM*	15µM*	7%	?
CCOc1[nH]n(-c2ccccc2)c(=O)c1C=Nc1ccccc1	-29%	1%	i	?	23µM*	?
COc1ccc(C2=NC3(CCCCCC3)N(CC(=O)Nc3cccc(Cl)c3)C2=O)cc1	18%	nt	nt	nt	nt	nt
Cc1cccc(N2CCN(C(=O)c3ccc4ncsc4c3)CC2)c1C	3%[11.4 µM]	-2%	4.6µM*	?	9.2µM*	10µM*
Cc1cccc(-c2cc3nc4c(c(N5CCOCC5)n3n2)CCCC4)c1	-2%	-3%	i	?	1%	0%
NC(=S)Nc1nc2ccccc2s1	-44%	-2%	?	8.2µM*	0%	?
